Legend:
Assay in all cases: DAPPL (digital affinity profiling via proximity ligation, sequencing); 10 mM Tris-HCl pH 7.5, 50 mM NaCl, 1 mM DTT, 4% glycerol, room temperature, 30 min; GST-TFs on glutathione beads, 16-mer random dsDNA library, 0.1% formaldehyde crosslink after washing; high values mean tight binding
Conditions in all cases: protein: recombinant; tags: N-terminal GST; dsDNA, one strand shown
[1] = target: T1, FLI1 (Homo sapiens, UniProt Q01543 1-452)
T1 sequence: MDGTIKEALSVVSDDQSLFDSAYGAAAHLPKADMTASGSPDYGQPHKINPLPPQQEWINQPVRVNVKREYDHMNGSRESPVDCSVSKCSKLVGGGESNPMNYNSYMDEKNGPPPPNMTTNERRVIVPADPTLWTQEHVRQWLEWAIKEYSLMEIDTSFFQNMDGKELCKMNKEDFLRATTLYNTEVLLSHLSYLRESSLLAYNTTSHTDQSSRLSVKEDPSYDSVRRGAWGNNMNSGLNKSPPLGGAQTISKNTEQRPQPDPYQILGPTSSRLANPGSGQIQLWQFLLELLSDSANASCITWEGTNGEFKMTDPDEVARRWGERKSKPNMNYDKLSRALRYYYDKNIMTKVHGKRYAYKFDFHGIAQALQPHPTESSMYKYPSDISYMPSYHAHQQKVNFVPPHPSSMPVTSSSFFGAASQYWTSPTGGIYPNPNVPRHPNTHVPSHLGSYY
Method in brief: (§1)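 Human transcription factors were made in yeast as GST fusions, captured on glutathione beads and barcoded with DNA. With a tag-only sample included, the pool was incubated with 200 nmole of a random double-stranded 16-mer DNA library in Tris/NaCl/DTT/glycerol buffer at room temperature for 30 min, then crosslinked with 0.1% formaldehyde after washing, ligated by proximity, amplified and sequenced. For binding signal, each hexamer's read frequency for a factor is divided by its frequency for the tag-only sample.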

[2] = target: T2, ELK1 (Homo sapiens, UniProt P19419 1-428)
T2 sequence: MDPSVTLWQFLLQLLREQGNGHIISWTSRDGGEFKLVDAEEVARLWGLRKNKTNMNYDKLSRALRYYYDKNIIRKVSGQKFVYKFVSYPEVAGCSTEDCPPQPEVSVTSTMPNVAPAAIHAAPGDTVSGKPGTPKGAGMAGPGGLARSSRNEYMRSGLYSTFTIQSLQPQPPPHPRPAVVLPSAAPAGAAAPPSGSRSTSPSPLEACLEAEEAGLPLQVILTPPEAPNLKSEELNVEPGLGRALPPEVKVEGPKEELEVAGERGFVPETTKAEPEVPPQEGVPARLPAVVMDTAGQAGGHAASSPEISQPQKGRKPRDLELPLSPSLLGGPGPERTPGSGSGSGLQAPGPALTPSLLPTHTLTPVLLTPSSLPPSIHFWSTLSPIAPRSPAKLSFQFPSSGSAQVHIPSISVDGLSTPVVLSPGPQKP
Method in brief: as §1

[3] = target: T3, GABPA (Homo sapiens, UniProt Q06546 1-454)
T3 sequence: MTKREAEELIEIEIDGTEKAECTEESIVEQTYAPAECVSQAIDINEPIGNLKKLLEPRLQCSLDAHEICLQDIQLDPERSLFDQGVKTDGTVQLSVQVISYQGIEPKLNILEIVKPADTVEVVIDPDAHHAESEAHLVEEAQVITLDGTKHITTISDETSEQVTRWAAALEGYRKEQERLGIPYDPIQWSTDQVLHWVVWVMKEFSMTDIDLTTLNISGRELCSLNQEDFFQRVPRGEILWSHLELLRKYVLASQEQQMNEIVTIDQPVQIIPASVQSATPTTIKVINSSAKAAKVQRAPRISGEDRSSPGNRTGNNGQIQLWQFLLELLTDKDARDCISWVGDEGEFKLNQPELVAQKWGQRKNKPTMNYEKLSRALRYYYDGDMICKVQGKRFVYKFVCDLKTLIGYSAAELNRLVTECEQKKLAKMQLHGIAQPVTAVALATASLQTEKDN
Method in brief: as §1

[4] = target: T4, ERG (Homo sapiens, UniProt P11308 1-479)
T4 sequence: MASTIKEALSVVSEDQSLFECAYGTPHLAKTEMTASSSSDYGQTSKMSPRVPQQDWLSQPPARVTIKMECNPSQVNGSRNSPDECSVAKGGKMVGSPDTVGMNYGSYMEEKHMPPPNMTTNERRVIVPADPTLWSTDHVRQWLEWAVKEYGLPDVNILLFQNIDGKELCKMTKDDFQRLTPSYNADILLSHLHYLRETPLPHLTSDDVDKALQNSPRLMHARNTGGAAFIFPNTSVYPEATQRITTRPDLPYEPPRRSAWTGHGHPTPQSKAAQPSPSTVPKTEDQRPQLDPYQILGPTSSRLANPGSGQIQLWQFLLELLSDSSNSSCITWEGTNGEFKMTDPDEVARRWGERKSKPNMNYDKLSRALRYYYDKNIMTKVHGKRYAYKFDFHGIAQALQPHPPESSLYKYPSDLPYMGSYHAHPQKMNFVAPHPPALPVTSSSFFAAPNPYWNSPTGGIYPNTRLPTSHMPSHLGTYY
Method in brief: as §1

[5] = target: ELF1 (Homo sapiens, UniProt P32519 1-619)
Method in brief: as §1

[6] = target: T5, EHF (Homo sapiens, UniProt Q9NZC4 1-300)
T5 sequence: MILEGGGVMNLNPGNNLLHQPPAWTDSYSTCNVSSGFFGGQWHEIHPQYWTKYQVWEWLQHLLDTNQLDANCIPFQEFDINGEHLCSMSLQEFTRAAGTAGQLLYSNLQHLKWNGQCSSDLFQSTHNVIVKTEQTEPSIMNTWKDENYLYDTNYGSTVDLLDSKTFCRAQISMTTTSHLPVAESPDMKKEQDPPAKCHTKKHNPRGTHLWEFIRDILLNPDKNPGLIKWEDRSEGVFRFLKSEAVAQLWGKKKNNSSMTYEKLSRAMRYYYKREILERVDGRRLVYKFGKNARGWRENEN
Method in brief: as §1

[7] = target: SPI1 (Homo sapiens, UniProt P17947 1-270)
Method in brief: as §1

[8] = target: SPIB (Homo sapiens, UniProt Q01892 1-262)
Method in brief: as §1

[9] = target: T6, ELK3 (Homo sapiens, UniProt P41970 1-407)
T6 sequence: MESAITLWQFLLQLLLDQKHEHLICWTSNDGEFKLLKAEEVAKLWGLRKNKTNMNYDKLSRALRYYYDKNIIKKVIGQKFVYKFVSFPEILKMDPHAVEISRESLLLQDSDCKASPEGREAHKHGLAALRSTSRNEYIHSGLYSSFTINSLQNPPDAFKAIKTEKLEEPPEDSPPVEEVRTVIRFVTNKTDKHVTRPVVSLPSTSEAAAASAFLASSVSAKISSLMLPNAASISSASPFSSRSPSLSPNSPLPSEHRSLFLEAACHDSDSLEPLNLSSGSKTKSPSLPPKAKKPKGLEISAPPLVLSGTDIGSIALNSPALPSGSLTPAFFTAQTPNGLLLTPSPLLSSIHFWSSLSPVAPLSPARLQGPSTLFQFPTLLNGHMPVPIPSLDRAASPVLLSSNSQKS
Method in brief: as §1

SPIB, sequence (Q01892 whole entry): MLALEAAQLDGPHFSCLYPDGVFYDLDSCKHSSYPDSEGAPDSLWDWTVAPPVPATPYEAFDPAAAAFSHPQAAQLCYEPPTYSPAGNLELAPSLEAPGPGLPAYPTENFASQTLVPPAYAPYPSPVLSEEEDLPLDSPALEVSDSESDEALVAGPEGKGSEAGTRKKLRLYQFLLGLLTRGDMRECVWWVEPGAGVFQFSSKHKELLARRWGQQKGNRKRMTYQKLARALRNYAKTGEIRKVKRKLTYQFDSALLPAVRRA
ELF1, sequence (P32519 whole entry): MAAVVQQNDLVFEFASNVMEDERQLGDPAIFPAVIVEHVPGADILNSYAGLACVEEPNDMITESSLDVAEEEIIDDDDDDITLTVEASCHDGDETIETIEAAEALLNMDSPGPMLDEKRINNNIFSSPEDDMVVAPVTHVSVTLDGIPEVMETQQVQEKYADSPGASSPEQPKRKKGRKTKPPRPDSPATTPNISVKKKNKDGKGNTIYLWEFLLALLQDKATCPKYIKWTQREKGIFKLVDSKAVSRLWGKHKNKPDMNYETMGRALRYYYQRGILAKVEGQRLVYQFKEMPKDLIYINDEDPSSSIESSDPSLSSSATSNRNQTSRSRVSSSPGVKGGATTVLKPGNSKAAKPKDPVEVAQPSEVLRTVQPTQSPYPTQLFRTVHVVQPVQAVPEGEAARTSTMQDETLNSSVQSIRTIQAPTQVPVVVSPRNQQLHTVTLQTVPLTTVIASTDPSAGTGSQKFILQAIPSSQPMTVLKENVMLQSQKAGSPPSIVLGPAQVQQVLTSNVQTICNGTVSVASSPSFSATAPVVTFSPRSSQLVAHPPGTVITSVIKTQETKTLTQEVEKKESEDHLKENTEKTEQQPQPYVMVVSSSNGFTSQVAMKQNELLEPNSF

## TTCCTC
[1]
  binding signal: 2.26 fold enrichment (6-mer frequency, TF over GST control)
[2]
  binding signal: 2.09 fold enrichment (6-mer frequency, TF over GST control)
[3]
  binding signal: 2.1 fold enrichment (6-mer frequency, TF over GST control)
[4]
  binding signal: 2.21 fold enrichment (6-mer frequency, TF over GST control)
[5]
  binding signal: 2.12 fold enrichment (6-mer frequency, TF over GST control)
[6]
  binding signal: 2.32 fold enrichment (6-mer frequency, TF over GST control)
[7]
  binding signal: 4.31 fold enrichment (6-mer frequency, TF over GST control)
[8]
  binding signal: 2.26 fold enrichment (6-mer frequency, TF over GST control)
[9]
  binding signal: 2.3 fold enrichment (6-mer frequency, TF over GST control)

From PMC7862700, “An all-to-all approach to the identification of sequence-specific readers for epigenetic DNA modifications on cytosine”
